TLR4-MyD88 BLA – inhibitors of human TLR4-MyD88 binding | HeLa CL3-4 TLR4/MyD88 BLA complementation, FRET ratio | inhibition, % at 8.4 µM | 200,000 tested, 0.18% active; in the data active means inhibition above about 25%;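 further: 0% = vehicle and 100% = reference inhibitor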
TLR9-MyD88 inh – blocks human TLR9 binding to MyD88 | Q9NR96+Q99836 | 340,000 tested, 0.21% active | inhibition, % at 4.98 µM | CHO BLA complementation TLR9-MyD88, CCF4 FRET ratio;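 active means inhibition above the mean over all tested compounds plus 3 SD, cut at about 21% in these data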;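 further: 0% = DMSO only wells and 100% = clavulanate BLA inhibitor control wells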
NTR1 agonist – activates human neurotensin receptor 1. NTR1-U2OS beta-arrestin-GFP spot imaging, agonist mode. 330,000 tested, 0.17% active. P30989. activation, % at 20 µM. AID 493036;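 active means activation at or above 40% of the spot to cytoplasm intensity ratio, with at least 20 cells analyzed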;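 further: 0% = DMSO without peptide and 100% = 100 nM NTR1 peptide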
Target sequence (P30989 whole entry, looked up): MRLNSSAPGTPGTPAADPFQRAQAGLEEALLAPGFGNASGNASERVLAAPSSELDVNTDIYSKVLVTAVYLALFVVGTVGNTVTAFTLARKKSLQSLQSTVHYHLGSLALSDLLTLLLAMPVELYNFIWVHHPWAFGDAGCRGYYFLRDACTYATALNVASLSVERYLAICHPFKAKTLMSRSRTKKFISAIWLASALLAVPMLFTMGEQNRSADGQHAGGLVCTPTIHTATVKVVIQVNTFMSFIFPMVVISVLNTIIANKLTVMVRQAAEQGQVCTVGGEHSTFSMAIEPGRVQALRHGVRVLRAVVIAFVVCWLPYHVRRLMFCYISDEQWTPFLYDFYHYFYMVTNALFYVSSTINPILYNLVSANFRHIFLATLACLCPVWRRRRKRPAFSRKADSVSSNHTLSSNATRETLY
Bfl-1 A1 inh – inhibitors of the anti-apoptotic protein A1, read as caspase activation. MEF A1-2A-BIM cells, Caspase-Glo 3/7 luminescence, 3 h; percent of clofoctol response, vehicle zero. caspase activation, % (test concentration not listed). 330,000 tested, 0.066% active. AID 2462;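 active means over half of replicate activation scores above 10%, or exactly half above 10 with the replicate mean above 10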
B2AR ag – agonists of human beta-2 adrenergic receptor inducing internalization. P07550. Am2.2-beta2AR cells, FAP receptor internalization, flow cytometry. response, % (test concentration not listed). 340,000 tested, 0.43% active. AID 504454;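 active means response above a set limit, near 3 SD of response in nonfluorescent compounds, cut at about 42% in these data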
NOD2-RIPK2 inh – NOD2-RIPK2 protein interaction inhibition; CHO BLA complementation NOD2-RIPK2, CCF4 ratio; inhibition, % at 4.98 µM; 360,000 tested, 0.38% active; O43353; AID 624267; in the data active means inhibition above about 21%;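 further: 0% = vehicle only and 100% = reference blocker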
TLR4-MyD88 conf – confirmation of human TLR4-MyD88 binding inhibitors; 350 tested, 50% active; HeLa CL3-4 BLA complementation, CCF4 FRET ratio; inhibition, % at 8.4 µM; shares compounds with TLR4-MyD88 BLA;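 active means mean inhibition across three repeat runs above about 25% carried over from the earlier screen, limit read from the data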;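 further: plate controls were DMSO only for no effect and clavulanic acid blocking BLA at full dose for full effect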
BLA inhibitor ct – inhibits beta-lactamase activity, counter-screen to TLR4-MyD88 binding inhibitors. shares compounds with TLR4-MyD88 BLA. HeLa BLA reporter, CCF4 FRET ratio. inhibition, % at 8.4 µM. 350 tested, 63% active. AID 1237;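 active means mean inhibition over three repeats above about 26% taken from the earlier screen, limit read from the data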;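 further: HeLa cells stably expressing beta-lactamase reporter as counterscreen for TLR4-MyD88 inhibitors; 0% = DMSO and 100% = clavulanic acid full inhibition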
NTR1 ag confirm – confirmation of agonists of human NTR1 | 480 tested, 38% active | activation, % at 20 µM | AID 504550 | shares compounds with NTR1 agonist | NTR1-U2OS beta-arrestin-GFP translocation imaging;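 active means mean activation at 20 µM of at least 40%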;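 further: 0% = DMSO without peptide and 100% = 100 nM NTR1 peptide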
B2AR ag CP1 – human beta-2 adrenergic receptor agonism, cherry pick; percent response (surface receptor), % at 10 µM; 1,100 tested, 25% active; shares compounds with B2AR ag; AID 540358; Am2.2-beta2AR cells, FAP surface receptor, flow cytometry; stronger effect = lower value;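 active means surface receptor percent response at or below 58%, roughly 3 SD from nonfluorescent compounds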
B2AR FAP counter – fluorescence artifact in beta-2AR agonist FAP counterscreen. shares compounds with B2AR ag. Am2.2 cells, FAP fluorogen flow cytometry; stronger effect = lower value. calls only at 10 µM. 1,100 tested, under 10 active. AID 588765;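 active means percent response below a set limit in fluorescence channel 1 and below 50% in channel 8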
TLR9-MyD88 cf – TLR9-MyD88 interaction inhibition, confirmation; inhibition, % at 4.98 µM; 680 tested, 51% active; shares compounds with TLR9-MyD88 inh; CHO TLR9/MyD88 BLA complementation, CCF4 FRET ratio;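 active means mean inhibition across three repeats above about 21% taken from the earlier screen, limit read from the data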;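 further: blue over green emission ratio reports constitutive TLR9 MyD88 association via BLA complementation; 0% = DMSO vehicle wells and 100% = clavulanate BLA inhibitor wells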
BLA counter-1 – beta-lactamase reporter inhibition, counter-screen artifact. inhibition, % at 4.98 µM. CHO-BLA cells, CCF4 FRET ratio, BLA reporter. 680 tested, 7% active. AID 540251. shares compounds with TLR9-MyD88 inh;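 active means mean inhibition above a 50% cutoff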;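 further: counterscreen of TLR9-MyD88 hits on CMV-driven BLA in CHO-K1 cells; 0% = DMSO alone and 100% = clavulanate blocking BLA; higher means less blue over green ratio so more BLA blockade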
TLR9 CHO cytotox – CHO cell toxicity counter-screen for TLR9-MyD88 inhibitors | shares compounds with TLR9-MyD88 inh | TLR9-MyD88 CHO cells cytotoxicity, luminescence | inhibition, % at 4.98 µM | 680 tested, 39% active; in the data active means inhibition above about 11%
NOD2-RIPK2 conf – confirmation of human NOD2-RIPK2 interaction inhibitors | inhibition, % at 4.98 µM | CHO cells, NOD2-RIPK2 BLA complementation, CCF4 FRET | shares compounds with NOD2-RIPK2 inh | 1,200 tested, 70% active;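 active means mean inhibition across replicates above a set limit taken from the earlier primary screen, cut at about 21% in these data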;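 further: 0% = DMSO-only wells and the high end = clavulanate BLA-blocked wells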
BLA counter-2 – counter-screen for NOD2-RIPK2 interaction inhibitors: BLA reporter; shares compounds with NOD2-RIPK2 inh; CHO BLA reporter, CCF4 FRET ratio, counterscreen; inhibition, % at 4.98 µM; 1,200 tested, 57% active; AID 624371;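 active means mean inhibition above the low-control mean inhibition plus three low-control SD, cut at about 11% in these data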;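 further: 0% = DMSO only wells and 100% = clavulanate high control wells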
Starred values were filed as active, the others as inactive; i = inactive; · = no result given; + = active, no number. In the library only some 0.97% were active in any assay of this set; here they are far more common.

SMILES	TLR4-MyD88 BLA	TLR9-MyD88 inh	NTR1 agonist	Bfl-1 A1 inh	B2AR ag	NOD2-RIPK2 inh	B2AR ag CP1	B2AR FAP counter	others
COc1cc(C(O)CNC(C)C)cc(F)c1OC (stereo not drawn)	·	-4	-1	0	1	-39	112	i
CC(C)c1ccc(N2C(=O)NC(=O)/C(=C\c3cnc(-c4ccccc4)nc3)C2=O)cc1	8	-1	-1	0	0	2	·	·
CN1C(=O)/C(=C/c2cccn2-c2ccc3ccccc3c2)C(=O)NC1=S	-8	11	46*	0	47*	4	·	·	NTR1 ag confirm=66*
Cc1cc(C)cc(N2C(=O)NC(=O)/C(=C\c3cccn3-c3ccccc3)C2=O)c1	24	22*	76*	1	13	15	·	·	NTR1 ag confirm=67*;TLR9-MyD88 cf=18;BLA counter-1=3;TLR9 CHO cytotox=9
CNC(=O)Oc1cccc2c1OC(C)(C)O2	·	-2	·	·	0	-4	·	·
CC(C)c1ccc(N2C(=O)NC(=O)/C(=C\C=C\c3ccco3)C2=O)cc1	12	·	42*	1	·	·	·	·	NTR1 ag confirm=52*
OCC12COC3c4ccccc4C(OC1)N32 (stereo not drawn)	2	-3	0	-1	12	5	·	·
CCn1c(O)c(C=Nc2ccc(N3CCOCC3)c(Br)c2)c(=O)n(CC)c1=S	-3	6	-4	0	6	4	·	·
Cn1cccc1/C=C1/C(=O)NC(=O)N(C(C)(C)C)C1=O	·	4	2	0	-20	12	·	·
Cc1nn(Cc2ccccc2Cl)c(Cl)c1C(=O)O	7	-4	-1	-1	4	-6	·	·
c1ccc(CN2CCN(Cc3ccc4c(c3)OCCO4)CC2)cc1	12	-9	1	0	2	5	·	·
CCNCC(O)c1cccc(O)c1 (stereo not drawn)	·	-1	2	-1	-7	-6	106	i
N#C/C(=C\c1ccc(O)cc1)C(=O)O (tested in a mixture with another compound)	·	-5	·	·	-99	-8	·	·
C[CH2][Hg][S]c1ccccc1C(=O)O	·	52*	97*	3	35	+	·	·	NTR1 ag confirm=95*;TLR9-MyD88 cf=48*;BLA counter-1=5;TLR9 CHO cytotox=97*;NOD2-RIPK2 conf=+;BLA counter-2=6
Cc1ccc(/C=C2\C(=O)NC(=S)N(c3ccc(F)cc3)C2=O)s1	26*	-12	15	0	39	0	·	·	TLR4-MyD88 conf=19;BLA inhibitor ct=-16
CCOc1cc(CNC(C)C(O)c2ccccc2)cc(Cl)c1OCC (stereo not drawn)	-16	-5	2	-1	0	8	112	i
CC(Cc1ccc(O)cc1)NCC(O)c1cc(O)cc(O)c1 (stereo not drawn)	·	-1	·	-1	·	2	·	·
COc1ccc(CC2C(=O)NC(=O)NC2=O)c(OC)c1	-1	-9	0	0	3	1	·	·
O=P(Oc1ccccc1)(N1CCOCC1)N1CCOCC1	·	-12	·	·	-1	-4	·	·
Brc1ccc2c(c1)C(OC1CN3CCC1CC3)c1ccccc1CS2 (stereo not drawn)	3	-14	10	-1	50*	-2	77	i
Cc1cccc(NC(=O)[C@@H](NC(=O)N2C[C@H]3C[C@@H](C2)c2cccc(=O)n2C3)C(C)C)c1	·	-24	-3	0	4	1	·	·
CCOC(=O)C(O)(c1ccc(NC(=S)NC(=O)c2ccc(Cl)cc2Cl)c(C)c1)C(F)(F)F (stereo not drawn)	-7	5	45*	1	1	6	·	·	NTR1 ag confirm=11
Oc1ccc(-[n+]2c(-c3ccccc3)cc(-c3ccccc3)cc2-c2ccccc2)cc1	·	1	81*	2	22	-3	·	·	NTR1 ag confirm=84*
Cc1cc(C(=O)N2CCC3(CC2)OCCO3)no1	·	4	1	1	2	2	·	·
Cc1cc(/C=C2/C(=O)NC(=O)N(Cc3ccco3)C2=O)c(C)n1-c1ccccc1	7	-7	86*	0	2	-1	·	·	NTR1 ag confirm=2
SMILES	TLR4-MyD88 BLA	TLR9-MyD88 inh	NTR1 agonist	Bfl-1 A1 inh	B2AR ag	NOD2-RIPK2 inh	B2AR ag CP1	B2AR FAP counter	others
OC12ONC(c3ccccn3)C1N1CCC2CC1 (stereo not drawn)	15	6	-1	0	8	9	83	i
c1ccc2c(c1)CSc1ccccc1C2C1=NCCN1 (stereo not drawn)	-5	-4	4	2	0	2	·	·
COc1c(C)cc(C(=O)C2CCCN(C3CCOCC3)C2)cc1C (stereo not drawn)	4	-15	0	1	58*	0	125	i
CC[n+]1c(/C=C/C=C/c2ccc(N(C)C)cc2)sc2ccccc21	·	0	11	-1	46*	15	105	i
COc1ccc(OC)c(C(O)C2CCCCN2)c1 (stereo not drawn)	·	3	0	-1	2	4	109	i
CCn1c(O)c(C=Nc2ccc(N3CCOCC3)cc2)c(=O)n(CC)c1=S	44*	16	4	0	-293	10	·	·	TLR4-MyD88 conf=50*;BLA inhibitor ct=69*

Compound activity: PubChem, several laboratories
